{"source": "the supplement of paper PMC12282887", "assay_in_all_cases": "promoter activity interaction Z-score (Lux/OD deviation from empty-vector control); higher = stronger promoter induction by the compound", "key": {"[1]": {"test_system": "E. coli BW25113 acrABp lux reporter", "summary_of_the_method": "(§1)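 At 37°C, E. coli BW25113 reporter cultures in 40 µl LB Lennox in 384-well plates were read for OD600 and luminescence every 30 min for 12 h. Windows were 0–8 h for wild type and 1–9 h for deletion strains, and wells under 10% of the median growth value were removed. The score is the Z-transformed residual of growth-normalised luminescence against a control fit.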"}, "[2]": {"test_system": "E. coli BW25113 micFp lux reporter", "summary_of_the_method": "as §1"}, "[3]": {"test_system": "E. coli BW25113 ompFp lux reporter", "summary_of_the_method": "as §1"}, "[4]": {"test_system": "E. coli BW25113 robp lux reporter", "summary_of_the_method": "as §1"}, "[5]": {"test_system": "E. coli BW25113 soxSp lux reporter", "summary_of_the_method": "as §1"}, "[6]": {"test_system": "E. coli BW25113 tolCp lux reporter", "summary_of_the_method": "as §1"}, "[7]": {"details": "1 µg/ml, genetic background: wild type"}, "[8]": {"details": "1 µg/ml, genetic background: ΔmarA"}, "[9]": {"details": "1 µg/ml, genetic background: Δrob"}, "[10]": {"details": "1 µg/ml, genetic background: ΔsoxS"}, "[11]": {"details": "1.9 µg/ml, genetic background: wild type"}, "[12]": {"details": "1.9 µg/ml, genetic background: ΔmarA"}, "[13]": {"details": "1.9 µg/ml, genetic background: Δrob"}, "[14]": {"details": "1.9 µg/ml, genetic background: ΔsoxS"}, "[15]": {"details": "3.8 µg/ml, genetic background: wild type"}, "[16]": {"details": "3.8 µg/ml, genetic background: ΔmarA"}, "[17]": {"details": "3.8 µg/ml, genetic background: Δrob"}, "[18]": {"details": "3.8 µg/ml, genetic background: ΔsoxS"}, "[19]": {"details": "7.7 µg/ml, genetic background: wild type"}, "[20]": {"details": "7.7 µg/ml, genetic background: ΔmarA"}, "[21]": {"details": "7.7 µg/ml, genetic background: Δrob"}, "[22]": {"details": "7.7 µg/ml, genetic background: ΔsoxS"}}, "note": "± gives the standard deviation of the averaged measurements."}
{"smiles": "NC1CONC1=O", "note": "(stereo unspecified) [Cycloserine D]", "values": [{"measurement": "promoter activity interaction Z-score", "setting": "[1]; [7]", "result": "0.0277 ± 0.22"}, {"measurement": "promoter activity interaction Z-score", "setting": "[1]; [8]", "result": "0.657 ± 0.33"}, {"measurement": "promoter activity interaction Z-score", "setting": "[1]; [9]", "result": "-0.0729 ± 0.055"}, {"measurement": "promoter activity interaction Z-score", "setting": "[1]; [10]", "result": "0.00357 ± 0.22"}, {"measurement": "promoter activity interaction Z-score", "setting": "[1]; [11]", "result": "-0.389 ± 0.056"}, {"measurement": "promoter activity interaction Z-score", "setting": "[1]; [12]", "result": "0.57 ± 0.12"}, {"measurement": "promoter activity interaction Z-score", "setting": "[1]; [13]", "result": "0.0199 ± 0.26"}, {"measurement": "promoter activity interaction Z-score", "setting": "[1]; [14]", "result": "-0.339 ± 0.62"}, {"measurement": "promoter activity interaction Z-score", "setting": "[1]; [15]", "result": "-0.136 ± 0.039"}, {"measurement": "promoter activity interaction Z-score", "setting": "[1]; [16]", "result": "-0.29 ± 0.2"}, {"measurement": "promoter activity interaction Z-score", "setting": "[1]; [17]", "result": "0.00284 ± 0.03"}, {"measurement": "promoter activity interaction Z-score", "setting": "[1]; [18]", "result": "-0.0366 ± 0.12"}, {"measurement": "promoter activity interaction Z-score", "setting": "[1]; [19]", "result": "-0.588 ± 0.2"}, {"measurement": "promoter activity interaction Z-score", "setting": "[1]; [20]", "result": "-0.128 ± 0.24"}, {"measurement": "promoter activity interaction Z-score", "setting": "[1]; [21]", "result": "-0.0882 ± 0.11"}, {"measurement": "promoter activity interaction Z-score", "setting": "[1]; [22]", "result": "-0.319 ± 0.24"}, {"measurement": "promoter activity interaction Z-score", "setting": "[2]; [7]", "result": "0.0376 ± 0.12"}, {"measurement": "promoter activity interaction Z-score", "setting": "[2]; [8]", "result": "-0.00943 ± 0.084"}, {"measurement": "promoter activity interaction Z-score", "setting": "[2]; [9]", "result": "-0.118 ± 0.074"}, {"measurement": "promoter activity interaction Z-score", "setting": "[2]; [10]", "result": "-0.0115 ± 0.022"}, {"measurement": "promoter activity interaction Z-score", "setting": "[2]; [11]", "result": "-0.417 ± 0.2"}, {"measurement": "promoter activity interaction Z-score", "setting": "[2]; [12]", "result": "-0.00494 ± 0.0052"}, {"measurement": "promoter activity interaction Z-score", "setting": "[2]; [13]", "result": "-0.0732 ± 0.01"}, {"measurement": "promoter activity interaction Z-score", "setting": "[2]; [14]", "result": "-0.388 ± 0.035"}, {"measurement": "promoter activity interaction Z-score", "setting": "[2]; [15]", "result": "-0.305 ± 0.5"}, {"measurement": "promoter activity interaction Z-score", "setting": "[2]; [16]", "result": "-0.0376 ± 0.047"}, {"measurement": "promoter activity interaction Z-score", "setting": "[2]; [17]", "result": "-0.0224 ± 0.047"}, {"measurement": "promoter activity interaction Z-score", "setting": "[2]; [18]", "result": "-0.251 ± 0.019"}, {"measurement": "promoter activity interaction Z-score", "setting": "[2]; [19]", "result": "-0.38 ± 0.0041"}, {"measurement": "promoter activity interaction Z-score", "setting": "[2]; [20]", "result": "0.0683 ± 0.028"}, {"measurement": "promoter activity interaction Z-score", "setting": "[2]; [21]", "result": "0.105 ± 0.092"}, {"measurement": "promoter activity interaction Z-score", "setting": "[2]; [22]", "result": "-0.294 ± 0.16"}, {"measurement": "promoter activity interaction Z-score", "setting": "[3]; [7]", "result": "0.314 ± 0.21"}, {"measurement": "promoter activity interaction Z-score", "setting": "[3]; [8]", "result": "0.134 ± 0.086"}, {"measurement": "promoter activity interaction Z-score", "setting": "[3]; [9]", "result": "-0.394 ± 0.46"}, {"measurement": "promoter activity interaction Z-score", "setting": "[3]; [10]", "result": "0.0539 ± 0.036"}, {"measurement": "promoter activity interaction Z-score", "setting": "[3]; [11]", "result": "-0.14 ± 0.24"}, {"measurement": "promoter activity interaction Z-score", "setting": "[3]; [12]", "result": "0.387 ± 0.13"}, {"measurement": "promoter activity interaction Z-score", "setting": "[3]; [13]", "result": "-0.422 ± 0.075"}, {"measurement": "promoter activity interaction Z-score", "setting": "[3]; [14]", "result": "-0.381 ± 0.19"}, {"measurement": "promoter activity interaction Z-score", "setting": "[3]; [15]", "result": "-0.202 ± 0.043"}, {"measurement": "promoter activity interaction Z-score", "setting": "[3]; [16]", "result": "0.194 ± 0.031"}, {"measurement": "promoter activity interaction Z-score", "setting": "[3]; [17]", "result": "0.0558 ± 0.16"}, {"measurement": "promoter activity interaction Z-score", "setting": "[3]; [18]", "result": "0.0329 ± 0.09"}, {"measurement": "promoter activity interaction Z-score", "setting": "[3]; [19]", "result": "-0.567 ± 0.3"}, {"measurement": "promoter activity interaction Z-score", "setting": "[3]; [20]", "result": "0.0892 ± 0.075"}, {"measurement": "promoter activity interaction Z-score", "setting": "[3]; [21]", "result": "0.153 ± 0.069"}, {"measurement": "promoter activity interaction Z-score", "setting": "[3]; [22]", "result": "-0.485 ± 0.02"}, {"measurement": "promoter activity interaction Z-score", "setting": "[4]; [7]", "result": "0.73 ± 0.71"}, {"measurement": "promoter activity interaction Z-score", "setting": "[4]; [8]", "result": "0.0767 ± 0.37"}, {"measurement": "promoter activity interaction Z-score", "setting": "[4]; [9]", "result": "0.466 ± 0.27"}, {"measurement": "promoter activity interaction Z-score", "setting": "[4]; [10]", "result": "0.49 ± 0.31"}, {"measurement": "promoter activity interaction Z-score", "setting": "[4]; [11]", "result": "-0.277 ± 0.26"}, {"measurement": "promoter activity interaction Z-score", "setting": "[4]; [12]", "result": "0.295 ± 0.52"}, {"measurement": "promoter activity interaction Z-score", "setting": "[4]; [13]", "result": "0.186 ± 0.67"}, {"measurement": "promoter activity interaction Z-score", "setting": "[4]; [14]", "result": "0.471 ± 0.99"}, {"measurement": "promoter activity interaction Z-score", "setting": "[4]; [15]", "result": "-0.466 ± 0.068"}, {"measurement": "promoter activity interaction Z-score", "setting": "[4]; [16]", "result": "0.31 ± 0.081"}, {"measurement": "promoter activity interaction Z-score", "setting": "[4]; [17]", "result": "0.0139 ± 0.21"}, {"measurement": "promoter activity interaction Z-score", "setting": "[4]; [18]", "result": "-0.224 ± 0.093"}, {"measurement": "promoter activity interaction Z-score", "setting": "[4]; [19]", "result": "-1.02 ± 0.081"}, {"measurement": "promoter activity interaction Z-score", "setting": "[4]; [20]", "result": "-0.102 ± 0.31"}, {"measurement": "promoter activity interaction Z-score", "setting": "[4]; [21]", "result": "-0.282 ± 0.25"}, {"measurement": "promoter activity interaction Z-score", "setting": "[4]; [22]", "result": "-0.361 ± 0.67"}, {"measurement": "promoter activity interaction Z-score", "setting": "[5]; [7]", "result": "0.217 ± 0.043"}, {"measurement": "promoter activity interaction Z-score", "setting": "[5]; [8]", "result": "0.0924 ± 0.0091"}, {"measurement": "promoter activity interaction Z-score", "setting": "[5]; [9]", "result": "0.0464 ± 0.16"}, {"measurement": "promoter activity interaction Z-score", "setting": "[5]; [10]", "result": "0.093 ± 0.016"}, {"measurement": "promoter activity interaction Z-score", "setting": "[5]; [11]", "result": "-0.193 ± 0.011"}, {"measurement": "promoter activity interaction Z-score", "setting": "[5]; [12]", "result": "0.076 ± 0.02"}, {"measurement": "promoter activity interaction Z-score", "setting": "[5]; [13]", "result": "-0.205 ± 0.024"}, {"measurement": "promoter activity interaction Z-score", "setting": "[5]; [14]", "result": "0.164 ± 0.2"}, {"measurement": "promoter activity interaction Z-score", "setting": "[5]; [15]", "result": "-0.0918 ± 0.052"}, {"measurement": "promoter activity interaction Z-score", "setting": "[5]; [16]", "result": "-0.113 ± 0.019"}, {"measurement": "promoter activity interaction Z-score", "setting": "[5]; [17]", "result": "0.0335 ± 0.083"}, {"measurement": "promoter activity interaction Z-score", "setting": "[5]; [18]", "result": "-0.0149 ± 0.074"}, {"measurement": "promoter activity interaction Z-score", "setting": "[5]; [19]", "result": "-0.198 ± 0.27"}, {"measurement": "promoter activity interaction Z-score", "setting": "[5]; [20]", "result": "-0.171 ± 0.14"}, {"measurement": "promoter activity interaction Z-score", "setting": "[5]; [21]", "result": "-0.117 ± 0.11"}, {"measurement": "promoter activity interaction Z-score", "setting": "[5]; [22]", "result": "-0.174 ± 0.047"}, {"measurement": "promoter activity interaction Z-score", "setting": "[6]; [7]", "result": "0.33 ± 0.084"}, {"measurement": "promoter activity interaction Z-score", "setting": "[6]; [8]", "result": "1.18 ± 0.26"}, {"measurement": "promoter activity interaction Z-score", "setting": "[6]; [9]", "result": "-0.401 ± 0.15"}, {"measurement": "promoter activity interaction Z-score", "setting": "[6]; [10]", "result": "-0.259 ± 0.83"}, {"measurement": "promoter activity interaction Z-score", "setting": "[6]; [11]", "result": "-0.543 ± 0.64"}, {"measurement": "promoter activity interaction Z-score", "setting": "[6]; [12]", "result": "-0.33 ± 0.62"}, {"measurement": "promoter activity interaction Z-score", "setting": "[6]; [13]", "result": "-0.224 ± 0.69"}, {"measurement": "promoter activity interaction Z-score", "setting": "[6]; [14]", "result": "0.645 ± 0.11"}, {"measurement": "promoter activity interaction Z-score", "setting": "[6]; [15]", "result": "0.289 ± 0.26"}, {"measurement": "promoter activity interaction Z-score", "setting": "[6]; [16]", "result": "0.197 ± 0.06"}, {"measurement": "promoter activity interaction Z-score", "setting": "[6]; [17]", "result": "0.242 ± 0.12"}, {"measurement": "promoter activity interaction Z-score", "setting": "[6]; [18]", "result": "-0.045 ± 0.33"}, {"measurement": "promoter activity interaction Z-score", "setting": "[6]; [19]", "result": "-1.06 ± 0.73"}, {"measurement": "promoter activity interaction Z-score", "setting": "[6]; [20]", "result": "-0.822 ± 0.7"}, {"measurement": "promoter activity interaction Z-score", "setting": "[6]; [21]", "result": "-0.397 ± 0.29"}, {"measurement": "promoter activity interaction Z-score", "setting": "[6]; [22]", "result": "-0.568 ± 0.58"}]}
